Here are results for 34 compounds from PubChem BioAssay (Tox21).

Values without a mark were called inactive. Results filed as inconclusive are left out. Calls of active or inactive are those of the source. The call rests on the fitted dose curve; in most records, active means well fitted curve in the direction sought with a large enough effect in the repeat runs; inconclusive means weak or mixed curves; inactive means no such curve, though single readings can be large; an effect the other way counts as inactive or inconclusive. Non-standard residues stand in square brackets, D forms with d. Residues, ends and D or L forms follow the SMILES beside them. *: point of attachment. Sta = CC(C)C[C@H](N)[C@@H](O)CC(=O)O; Isovaleryl = CC(C)CC(=O)*

A short description of test [1]: qHTS RealTime-Glo MT Cell Viability Assay in HEK293 cells - 32 hour (AID 1224868). Further: top concentration of the series differs between compounds; nearly all actives have a fitted effect of over 50% in size. Put shortly:
(§1)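 HEK293 cells were seeded at 600 cells/well together with NanoLuc luciferase and cell-permeant prosubstrate, preincubated 5 h at 37 C/5% CO2, then given compound in DMSO by pintool. Luminescence from viable-cell prosubstrate reduction was read repeatedly over 40 h.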

Test [2] in a line: A CellTox Green Cytotoxicity Assay to monitor cytotoxicity in HEK293 cells - 0 hour (AID 1224869). Further: nearly all actives have a fitted effect of over 50% in size. The essentials:
(§2)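 Cytotoxicity was tracked continuously in HEK293 cells by a DNA-binding dye excluded from viable cells. Compounds were transferred in DMSO 5 h after seeding; fluorescence was recorded at intervals up to 40 h.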

Test [3] can be described thus: qHTS RealTime-Glo MT Cell Viability Assay in HepG2 cells - 40 hour (AID 1224870). Further: nearly all actives have a fitted effect of over 50% in size. Put shortly: (§3)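 HepG2 cells mixed with RealTime-Glo MT reagents (NanoLuc plus cell-permeant prosubstrate) were seeded at 600 cells/well, incubated 5 h at 37 C/5% CO2, then pinned with compounds in DMSO; nonlytic luminescence tracked viability during 40 h treatment.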
Test [4] is described as follows: qHTS RealTime-Glo MT Cell Viability Assay in HEK293 cells - 16 hour (AID 1224872). Further: top concentration of the series differs between compounds; nearly all actives have a fitted effect of over 50% in size. The essentials:
as §1

The nature of test [5]: qHTS RealTime-Glo MT Cell Viability Assay in HepG2 cells - 8 hour (AID 1224873). Further: nearly all actives have a fitted effect of over 55% in size. Put shortly: as §3
Test [6] is described as follows: qHTS RealTime-Glo MT Cell Viability Assay in HepG2 cells - 32 hour (AID 1224877). Further: nearly all actives have a fitted effect of over 55% in size. Put shortly:
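HepG2 cells were seeded at 600 cells/well together with NanoLuc luciferase and a cell-permeant prosubstrate, preincubated 5 h at 37 C/5% CO2, then pin-dosed with compounds in DMSO. Nonlytic luminescence from viable cells was read at each time point.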

Test [7] is described as follows: A CellTox Green Cytotoxicity Assay to monitor cytotoxicity in HEK293 cells - 24 hour (AID 1224875). Further: nearly all actives have a fitted effect of over 45% in size. Further: potency means the concentration at half of the fitted maximal effect. On activity change: series mostly up to about 77 µM. Put shortly: as §2
Test [8] is described as follows: A CellTox Green Cytotoxicity Assay to monitor cytotoxicity in HepG2 cells - 16 hour (AID 1224876). Further: nearly all actives have a fitted effect of over 45% in size. Further: potency means the concentration at half of the fitted maximal effect. The essentials: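 Real-time, homogeneous cytotoxicity readout: dead-cell DNA staining by CellTox Green in HepG2 monolayers, fluorescence measured at timed intervals up to 40 h of continuous compound exposure.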
A short description of test [9]: qHTS RealTime-Glo MT Cell Viability Assay in HEK293 cells - 40 hour (AID 1224874). Further: nearly all actives have a fitted effect of over 50% in size. As to conditions: RealTime-Glo luminescence, active compounds read low. Put shortly: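 Nonlytic bioluminescent viability monitoring. HEK293 at 600 cells/well with reagent; 5 h settle; compound transfer by pintool; plates held at 37 C and read at set time points.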
Test [10] is described as follows: A CellTox Green Cytotoxicity Assay to monitor cytotoxicity in HEK293 cells - 40 hour (AID 1224871). Further: nearly all actives have a fitted effect of over 45% in size. Put shortly: as §2
On the % scale 0 is the no-effect control and ±100 the full control effect.

Consider `CCCCCCCCCCCCCCCC(=O)OC`, for which the activity change, negative = cytotoxic in test [1] was -0.272% [at 15.8 µM]; in [3], 16.9% [at 15.8 µM]; in test [6], 6.89% [at 15.8 µM]. In addition, the cytotoxicity in test [2] is -0.154% [at 15.8 µM]. Besides, the activity change, negative = cytotoxicity in test [4] is -4.38% [at 15.8 µM]. In test [5], the viability change, negative = cytotoxic was -11% [at 15.8 µM].

For `CC(C)(C)C(=O)NCCCC(=O)O`, the call in [1], in test [2], in test [3], in [4] and in [5] was inactive. Further, the Potency result in test [7] and in test [8] was “inactive” each time.

Turning to `CC(C)(O)c1ccc(C(C)(C)O)cc1`, the compound was classed as inactive in [1], in test [2], in [3], in [4], in [5] and in test [6]. Besides, the max response in test [9] is 0.887%. In addition, in test [7], the Potency entry was “inactive”.

`CCCCN1C(=O)c2ccccc2C1=O`: the outcome in [1], in test [2], in test [3], in test [4] and in test [5] was inactive. Moreover, the max response in test [9] is -3.23%. Further, in test [7], the Potency entry was “inactive”.

With `CC(C)c1cc(C(C)C)cc(C(C)C)c1`, the call in [1], in test [2], in test [3], in [4], in [5] and in [6] was inactive. Also, the max response in test [9] was 5.73%. Moreover, the Potency entry in test [7] and in test [8] was “inactive” throughout.

In the case of `NCC1CCC(C(=O)Oc2ccc(CCC(=O)O)cc2)CC1` (stereo not given), the outcome in test [1], in [2], in [3], in test [4], in test [5] and in test [6] was inactive. Moreover, in test [8], the Potency result was “inactive”.

Regarding `CCC(C)(C)C`, the compound was called inactive in [1], in test [2], in [3], in [4], in test [5] and in [6]. In test [9], the max response was 2.63%. For the same compound, the Potency result in test [7] was “inactive”.

As for `CC(C)(C)c1ccc(N)cc1`, the compound was classed as inactive in test [1], in test [2], in test [3], in [4] and in test [5]. In addition, the max response in [9] is -2.84%. For the same compound, the Potency entry in [7] is “inactive”.

As for `OCCC(F)(F)C(F)(F)C(F)(F)C(F)(F)C(F)(F)C(F)(F)F`, the compound was called inactive in test [1], in test [2], in test [3], in [4], in [5] and in test [6]. In [9], the max response was -4.06%. Also, the Potency entry in [7] and in test [8] was “inactive” throughout.

Turning to `CCNC(=O)C(C)OC(=O)Nc1ccccc1` (stereo not given), the result in test [1], in test [2], in test [3], in [4], in [5] and in [6] was inactive. For the same compound, in test [9], the max response was -1.79%. Also, the Potency result in [7] and in test [8] was “inactive” throughout.

Turning to `CC(CC(=O)Cl)CC(C)(C)C` (stereo not given), the outcome in test [1], in [2], in [3], in test [4] and in test [5] was inactive. Further, the max response in test [9] was 4.64%. Also, the Potency entry in test [7] and in [8] was “inactive” throughout.

As for `CC(C)CC(=O)N[C@H](C(=O)N[C@H](C(=O)N[C@@H](CC(C)C)[C@@H](O)CC(=O)N[C@@H](C)C(=O)N[C@@H](CC(C)C)[C@@H](O)CC(=O)O)C(C)C)C(C)C` (Isovaleryl-VV[Sta]A[Sta]-OH), the compound was called inactive in test [1], in test [2], in [3], in test [5] and in test [6]. For the same compound, the Potency entry in test [7] and in [8] was “inactive” throughout.

Consider `Nc1nc(Cl)cc(Cl)n1`, for which the result in [1], in [2], in test [3], in [4], in test [5] and in test [6] was inactive. Moreover, the max response in [9] was 16.9%. Also, in [7], the Potency entry was “inactive”.

In the case of `Clc1ccc2c(c1)Nc1ccccc1S2`, the compound was called inactive in test [1], in test [2], in test [3], in [4], in test [5] and in test [6]. The max response in test [9] was -17.2%.

For the compound `CCCCCCCC(=O)N(C)C`, the call in test [1], in test [2], in test [3], in [4], in test [5] and in test [6] was inactive. Besides, the max response in test [9] was 4.49%.

Consider `CC/C=C\CCOC(=O)c1ccccc1`, for which the compound was called inactive in test [1], in [2], in test [3] and in [5]. Also, the max response in test [9] was -28.3%. Further, the Potency entry in test [7] and in [8] was “inactive” in each case.

In the case of `CCOC(=O)CC`, the compound was called inactive in test [1], in test [2], in test [3], in test [4], in [5] and in test [6]. Moreover, the max response in [9] was 19%. For the same compound, the Potency result in test [7] and in [8] was “inactive” in each case.

Take `NNC(=O)CCCCC(=O)NN`: the result in [1], in test [2], in test [3], in test [5] and in test [6] was inactive. The Potency result in [7] and in [8] was “inactive” each time.

Regarding `O=S(=O)(O)c1cc(I)c(O)c2ncccc12`, the compound was called inactive in test [1], in [2], in test [3], in test [4] and in [5]. Moreover, in test [9], the max response is 5.82%. Moreover, the Potency result in test [7] and in test [8] was “inactive” throughout.

`CCCCNCC`: the result in [1], in test [2], in [3], in test [4], in test [5] and in [6] was inactive. For the same compound, the max response in test [9] was -1.39%. The Potency result in test [7] and in test [8] was “inactive” each time.

Regarding `C=COCCCCO`, the result in [1], in [2], in test [3], in [4], in test [5] and in [6] was inactive. In test [9], the max response is -1.03%. The Potency result in test [7] is “inactive”.

As for `CCCCCCC(=O)c1ccccc1`, the call in test [1], in test [2], in test [4], in test [5] and in test [6] was inactive. Moreover, the Potency result in [10], in [7] and in [8] was “inactive” each time. Also, in test [9], the max response was -0.886%.

In the case of `C=CCCCCCCCCCCCCCC`, the activity change, negative = cytotoxic was -0.171% [at 15.8 µM] in test [1], -8.43% [at 15.8 µM] in test [3] and -5.43% [at 15.8 µM] in test [6]. Further, in [2], the cytotoxicity was -0.258% [at 15.8 µM]. Besides, in [4], the activity change, negative = cytotoxicity was -2.4% [at 15.8 µM]. Besides, the viability change, negative = cytotoxic in test [5] was 2.93% [at 15.8 µM]. Besides, in [7], the activity change was -0.0594% [at 15.8 µM, active compounds read high]. In test [8], the cytotoxicity increase was 2.79% [at 15.8 µM].

As to `N=C(N)S(=O)O`, the compound was classed as inactive in test [1], in test [2], in test [3], in [5] and in [6]. Further, the Potency entry in test [10], in [7] and in test [8] was “inactive” each time.

For the compound `COC(=O)N/N=C/c1c[n+]([O-])c2ccccc2[n+]1[O-]`, the result in test [1], in [2], in test [3], in [4] and in test [5] was inactive. The max response in test [9] is 5.36%. Also, the Potency is 21.3 µM (active) in [7] and 23.9 µM (active) in [8].

Regarding `Cc1ccc(OC(=O)CC(C)C)cc1`, the compound was called inactive in test [1], in [2], in test [3], in test [4], in [5] and in test [6]. Also, in [9], the max response was 3.9%. In addition, the Potency entry in [7] and in test [8] was “inactive” throughout.

As for `CC(C)=CCC/C(C)=C\C#N`, the result in test [1], in test [2], in [3], in test [4], in test [5] and in [6] was inactive. Further, the max response in test [9] is 15.8%. Moreover, the Potency entry in test [7] and in test [8] was “inactive” in each case.

For `CCCCS`, the compound was called inactive in [1], in test [2], in [3], in test [4] and in [5]. In addition, the max response in [9] is 0.118%.

With `CC(C)C[P+](C)(CC(C)C)CC(C)C`, the call in test [1], in test [2], in [3], in test [4], in test [5] and in test [6] was inactive. Also, the max response in test [9] is -17.7%. Also, the Potency entry in test [8] was “inactive”.

As to `COC(=O)c1ccccc1Cl`, the result in test [1], in test [2], in [3], in test [4], in test [5] and in test [6] was inactive. Further, in test [8], the Potency result is “inactive”.

`COc1ccc(Cl)cc1C`: the call in test [1], in test [2], in [3], in [5] and in [6] was inactive. In addition, the Potency result in test [7] and in test [8] was “inactive” in each case.

Take `CCOc1ccccc1OCCN[C@H](C)Cc1ccc(OC)c(S(N)(=O)=O)c1`: the outcome in [1], in test [2], in test [3], in [4], in test [5] and in test [6] was inactive. Besides, the max response in test [9] is -2.4%. For the same compound, the Potency result in [7] and in test [8] was “inactive” throughout.

On to `CCCC(=O)C(CC)Sc1ccoc1C` (stereo not given), for which the outcome in test [1], in [3], in test [4] and in test [6] was inactive. Further, the max response in test [9] is -5.27%. The Potency result in test [7] and in test [8] was “inactive” in each case.

As for `CNC(=O)c1c(I)c(NC(C)=O)c(I)c(C(=O)O)c1I`, the call in test [1], in test [4], in test [5] and in test [6] was inactive. The Potency result in [10], in [7] and in test [8] was “inactive” in each case. The max response in test [9] was 3.75%.
